Several values for one entry are separate records, joined by “and”; a condition that tells them apart may be missing. Equal entries are not always repeated. Hit rate of the full screen: of about 16,000 compounds, about 5,700 (36%) were called active. Roughly 24% stayed inconclusive and do not appear here. The list shows a part of the results. Values without a mark were called inactive. Calls follow the shape of the dose curve; as a rule, active = well fitted curve in the direction sought with a large enough effect; inconclusive = small, poorly fitted or top-dose-only effect, or effect the other way; inactive = no such curve, though single readings can be large or run the other way.
% is scaled to controls: 0 for no effect and ±100 for the full control effect.

Sequence of Cytochrome P450 1A2 (Homo sapiens) (P05177 whole entry, looked up): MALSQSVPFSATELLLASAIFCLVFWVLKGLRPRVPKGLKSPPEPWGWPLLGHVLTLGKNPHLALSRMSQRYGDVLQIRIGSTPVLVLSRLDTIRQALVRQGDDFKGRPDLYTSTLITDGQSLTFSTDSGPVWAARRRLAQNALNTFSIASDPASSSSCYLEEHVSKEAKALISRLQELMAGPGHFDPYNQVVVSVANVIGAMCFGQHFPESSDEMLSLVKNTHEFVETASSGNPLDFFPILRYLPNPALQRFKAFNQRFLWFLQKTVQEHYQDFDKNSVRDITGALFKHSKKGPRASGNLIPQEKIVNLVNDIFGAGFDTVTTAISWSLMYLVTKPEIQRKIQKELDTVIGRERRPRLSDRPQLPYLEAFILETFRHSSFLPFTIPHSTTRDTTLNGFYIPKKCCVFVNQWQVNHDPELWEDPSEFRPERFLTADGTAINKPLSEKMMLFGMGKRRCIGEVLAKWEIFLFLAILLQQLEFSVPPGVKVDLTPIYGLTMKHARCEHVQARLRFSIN

The test deals with Cytochrome P450 1A2 (Homo sapiens) (UniProt P05177). As to the kind of experiment: Cytochrome panel assay with activity outcomes. The note with it: recombinant CYP, pro-luciferin dealkylation, luminescence, p450-cyp1a2; series mostly up to 57.1 µM; activity, negative = inhibition: at the top concentration. The protocol:
The P450 gene superfamily is involved in the metabolism and clearance of xenobiotics. This assay used various human CYP P450 isozymes to measure the dealkylation of various pro-luciferin substrates to luciferin. The luciferin is then measured by luminescence after the addition of a luciferase detection reagent. Pro-luciferin substrate concentration in the assay was equal to its KM for its CYP P450 isozyme. Inhibitors and some substrates limit the production of luciferin, and decrease measured luminescence.
NCGC Assay Protocol Summary:
1, Reagent, 2 uL, Isozyme and Pro-Luciferin
2, Library compounds, 23 nl, 40 uM to 0.24 nM dilution series
3, Controls, 23 nl, Isozyme specific inhibitor
4, Reagent, 2 uL, NADPH regeneration solution
5, Incubation time, 60 min, Isozyme specific temperature
6, Reagent, 4ul, Detection reagent
7, Incubation time, 20 min, Isozyme specific temperature
8, Detection, 1 sec, ViewLux luminescent read
The luciferase-based P450-GloTM Screening Systems were obtained from Promega (Madison, WI) for CYP 1A2 (V9770), CYP 2C9 (V9790), CYP2 C19 (V9880), CYP 2D6 (V9890), and CYP 3A4 Luciferin-PPXE (V9910) and were adapted for 1,536-well microplates and an automated protocol. The control compounds furafylline for 1A2 (F124), sulfaphenazole for CYP 2C9 (S0758), ketoconazole for CYP 2C19 (K1003), quinidine for 2D6 (Q3625), and ketoconazole for 3A4 (K1003) were purchased from Sigma Aldrich (St. Louis, MO). Recombinant P450 enzymes were obtained from baculovirus constructs expressed in insect cells (BD/Gentest).
Medium-binding white solid Kalypsys plates used. Mixtures kept on ice. 1A2: 10 nM 1A2, 100 uM Luc-ME, 100 mM KPO4; 2C9: 10 nM 2C9, 100 uM Luc-H, 25 mM KPO4; 2C19: 5 nM 2C19, 10 uM Luc-H EGE, 50 mM KPO4; 2D6: 5 nM 2D6, 30 uM Luc-ME EGE, 100 mM KPO4; 3A4: 10 nM, 25 uM Luc-PPXE. All amounts are reflected in their final concentration, working concentration is 2x.
NADPH regeneration solution: 1.3 mM NADP+, 3.3 mM glucose-6-phosphate, 3.3 mM MgCl2, 0.4 U/mL glucose-6-phosphate dehydrogenase for all isozymes, 200 mM KPO4 for 3A4. Mixture prepared at RT but kept on ice during automated run.
RT incubation in auxilliary plate hotel for 1A2, 2D6, and 3A4; 37C for 2C9 and 2C19.
Keywords: P450, CYP1A2, CYP2C19, CYP2C9, CYP2D6, CYP3A4, Luciferase, MLSMR, MLSCN, NIH Roadmap, qHTS, NCGC
For the compound `O[C@H](CNc1ccccn1)c1ccccc1`, the activity, negative = inhibition is -29.6% [at 11.4 µM]. Regarding `COc1cc(C(=O)Nc2nc3ccc4nc(C)sc4c3s2)cc(OC)c1OC`, the “activity, negative = inhibition” value was -2.02% (inactive). For orientation: AC50 means the concentration at which the activity in the assay is half-maximal. For `O=C(c1cnccn1)N1CCC2(CCCN(c3ccccn3)C2)CC1`, the “activity, negative = inhibition” value is -8.32% (inactive). The same measure, in the same setting: with `CCOC(=O)c1cc(NC(=O)c2ccc(C)cc2)c(=O)oc1-c1ccccc1` the figure was -24.4% (inactive). As for `CCN1CCN(S(=O)(=O)c2ccc(Cl)c(C(=O)Nc3nnc(CC(C)C)s3)c2)CC1`, the AC50 entry was “inactive”. In the case of `COc1ccc(Cl)cc1N=Nc1ncc[nH]1`, the AC50 was 0.631 µM (active). In the case of `CCC(C)NC(=O)C1c2cc(OC)c(OC)cc2C(=O)N(C)C1c1cccs1` (stereo not given), the “activity, negative = inhibition” value was -7.16% (inactive).

Turning to `COc1ccc(CC(=O)NCCN2CCCC2)cc1`, the “activity, negative = inhibition” value was -9.19% (inactive). With `C=CC[C@@H]1C=C[C@@H](O/N=C\[C@@H](OC)[C@H](C)/C=C\CC(=O)OC)[C@@H](CO)O1`, the activity, negative = inhibition was -0.319% [at 11.4 µM].

With `CNC(=O)c1nnn(Cc2ccccc2)c1NC(=O)C(F)(F)F`, the “activity, negative = inhibition” value was -22.4% (inactive). Still for that read-out and setting: with `CC(=O)N1CC2(CC2)CC1c1ccccc1` (stereo not given) the figure was 14.3% (inactive).

Turning to `CCOC(=O)CCN1C(=O)[C@H]2[C@H]3[C@H](O)[C@H](O)C/C(=N/OC/C=C(\C)CCC=C(C)C)[C@H]3CC[C@@H]2C1=O`, the activity, negative = inhibition was 1.64% [at 11.4 µM]. With `Cc1ccccc1N1C(=O)c2cc(S(N)(=O)=O)c(Cl)cc2N[C@H]1C`, the activity, negative = inhibition is 0.243% [at 25.6 µM]. Consider `Cc1ccccc1C(=O)c1c[nH]c(C(=O)NCC2CCCO2)c1` (stereo not given), for which the AC50 was 25.1 µM (active). As for `O=c1c2ccccc2nc2n1CCc1c-2[nH]c2ccccc12`, the AC50 was 0.316 µM (active). In the case of `Cc1ccc(NNS(=O)(=O)c2ccc(C)cc2)cc1`, the AC50 was 2.82 µM (active). Regarding `COCCN1CN=C(Nc2nc3ccccc3s2)NC1`, the AC50 entry is “inactive”.

Consider `CN(C)[C@H]1C(=O)C(C(=O)NCN2CCCC2)=C(O)[C@]2(O)C(=O)C3=C(O)c4c(O)cccc4[C@@](C)(O)[C@H]3C[C@@H]12`, for which the activity, negative = inhibition is -13.9% [at 25.6 µM].

`O=C1c2ccccc2C(=O)N1Cc1cc(-c2ccccc2Cl)no1`: the AC50 is 0.794 µM (active). Consider `CC[C@@H](CS(=O)(=O)O)[N+](=O)[O-]`, for which the activity, negative = inhibition was -0.979% [at 11.4 µM]. For the compound `CC(=O)OC[C@H]1O[C@@H](CCO/N=C2/[C@H]3O[C@@H]3[C@@H](O)[C@H]3[C@H]2CCn2c(=O)n(-c4ccccc4)c(=O)n23)C=C[C@@H]1OC(C)=O`, the “activity, negative = inhibition” value was -3.93% [at 11.4 µM] (inactive). For `CC(=O)N1CCC2(CC1)CCN(c1ccccn1)CC2`, the “activity, negative = inhibition” value is 1.45% (inactive).

In the case of `Cc1cccc(C(=O)N2CCN(c3ccc([N+](=O)[O-])c(NCc4ccco4)c3)CC2)c1`, the “activity, negative = inhibition” value was -10.7% (inactive). In the case of `COc1ccccc1CNc1cc(-c2ccoc2)ncn1`, the AC50 is 15.8 µM (active). Still for that read-out and setting: with `COc1cccc(-c2nnc3sc(-c4ccc(C)cc4)nn23)c1` the figure was 7.08 µM (active). Take `COc1ccccc1CC(=O)Nc1cc2oc3ccccc3c2cc1OC`: the AC50 was 1 µM (active). On the same count and under the same terms, with `O=C(OCCN1CCCCC1)c1c[nH]c2ccccc12` the figure was 12.6 µM (active) and 15.8 µM (active).

On to `NC(=NCCC[C@H](N)C(=O)O)NO`, for which the “activity, negative = inhibition” value is -1.24% (inactive). Same read-out and setting: with `Cc1ccc([C@@H](O)c2cnc(C)n2Cc2ccccc2)cc1` the figure was -10.8% [at 11.4 µM]. With `O=C(NC(=S)Nc1ccc(C(=O)N2CCOCC2)cc1)c1ccc([N+](=O)[O-])cc1`, the “activity, negative = inhibition” value was -16.4% (inactive). Regarding `COc1ccccc1CNC(=O)C/C(C)=N/NC(=O)Cc1ccccc1`, the “activity, negative = inhibition” value is -20.9% (inactive). As to `Cn1c(=O)c2cn(-c3ccccc3)cc2n(C)c1=O`, the AC50 is 1.78 µM (active). Regarding `Nc1c(-c2ccccc2)cnn1-c1cccc([N+](=O)[O-])c1`, the AC50 was 3.55 µM (active). Regarding `Cc1nc2cnc(Oc3ccccc3)nc2n(-c2ccccc2)c1=O`, the AC50 is 10 µM (active). `C/C(CCN1CCCCc2nc(C)c(C)cc21)=N\OC[C@@H](C)[C@H](OCc1ccccc1)C(C)C`: the activity, negative = inhibition is -4.06% [at 11.4 µM]. As for `CCC(C)c1ccc(Nc2ncccc2C#N)cc1` (stereo not given), the AC50 is 5.01 µM (active). `COc1cccc(-c2nnc3n2N=C(C(C)(C)C)CS3)c1`: the AC50 was 2.82 µM (active). As for `CCOc1ccc(-n2c(SCC(=O)Nc3ccc(OC)cc3OC)nc3c(c2=O)SCC3)cc1`, the AC50 result was “inactive”. In the case of `C/C(CCC(=O)OC[C@@H]1O[C@H](C#Cc2ccccc2)C=C[C@@H]1Oc1ccc(C)cc1)=N/OC[C@@H](C)[C@H](OCc1ccccc1)C(C)C`, the activity, negative = inhibition is -1.97% [at 11.4 µM]. With `CCOC(=O)c1sc(=N)n(-c2ccc(OC)cc2)c1C`, the AC50 is 1.26 µM (active).

On to `CN(C)c1ccc(-c2nc(N3CCNCC3)c3ccccc3n2)cc1`, for which the AC50 was 10 µM (active). For the compound `CC(=O)c1cc(CC=C(C)C)c(O)cc1O`, the half-maximal activity concentration (AC50) is 3.55 µM (active). `Cc1nnc(NC(=O)c2oc3c(ccc4ccccc43)c2C)s1`: the AC50 was 0.2 µM (active). Same read-out and setting: with `O=C(c1ccco1)N(CCC(c1ccccc1)c1ccco1)Cc1ccco1` (stereo not given) the figure was 14.1 µM (active); with `CCn1c(=O)[nH]c2cc(Cl)c(Cl)cc21`, 0.251 µM (active).

Source of the values: PubChem BioAssay AID1851 (National Center for Advancing Translational Sciences (NCATS), 2009).
